Test results: PubChem BioAssay AID492952 (Southern Research Specialized Biocontainment Screening …, 2010)
About 1,500 (65%) of roughly 2,300 compounds were called active. So high a share suggests a set chosen from earlier hits. The list shows a part of the results. Potency and affinity values are given separately. Unmarked numbers belong to inactive results. No rule for the calls is given here.

Experiment: replicating M. tuberculosis growth inhibition, dose response, non-replicating M. tuberculosis project, H37Rv (AID 492952);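 also: Mycobacterium tuberculosis grown in culture; growth inhibition read after a week of incubation; 0% = bacteria alone untreated and 100% = bacteria with high antibiotic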
Settings: series mostly up to 50 µM; inhibition: at the top concentration

Row | Compound | inhibition [%]
1 | O=C1CCC(=O)N1CNc1ccc(Oc2ccccc2)cc1 | -6.19
2 | CCOC(=O)CCSc1n[nH]c(=S)s1 | 0.83
3 | CC(=O)N1CCN(C(=O)CC2OC(=O)c3ccccc32)CC1 (stereo not given) | -6.89
4 | CCn1ccc(C(=O)Nc2cccc(Cl)c2)n1 | -3.96
5 | O=C(COC(=O)CC1CCCC1)Nc1ccc(Cl)cn1 | 0.61
6 | COc1ccc(CC(=O)OCC(=O)Nc2ccc(Br)cc2)cc1 | -4.73
7 | O=C(COc1ccccc1)Nc1ccc(Cl)cn1 | 4
8 | O=C(O)c1ccc(NCc2ccc(Br)cc2)cc1 | 1.94
9 | O=C(COc1ccc(Br)cc1)N/N=C1/SCC(=O)N1Cc1ccco1 | 0.21
10 | COc1ccccc1C(=O)OCC(=O)Nc1ccc(Cl)cn1 | 6.92
11 | O=C(CCC1CCCC1)Nc1ccc(Br)cn1 | -6.11
12 | Cc1ccc(OCC(=O)Nc2ccc([N+](=O)[O-])cc2)cc1 | 4.13
13 | O=C(OCC#CCSc1nnc(-c2ccncc2)o1)c1cccs1 | 8.48
14 | O=C(NCc1cccs1)c1ccc([N+](=O)[O-])cc1 | 17.9
15 | OC(C#CCN1CCOCC1)c1cccs1 (stereo not given) | 17.4
16 | Nc1ccc(C(=O)N/N=C\C=C\c2ccc([N+](=O)[O-])cc2)cc1 | -1.89
17 | CCOC(=O)c1csc(NC(=O)COc2ccc(Cl)cc2Cl)n1 | 2.42
18 | O=C(N/N=C/c1cc(Br)ccc1O)c1ccccc1Cl | -1.46

Row | Compound | inhibition [%]
19 | COC(=O)COc1ccc(S(=O)(=O)NCc2ccc3c(c2)OCO3)cc1 | 14
20 | O=C(NCc1ccc(Cl)cc1)c1n[nH]c([N+](=O)[O-])c1Cl | -6.89
21 | O=C1NC(Cc2c[nH]c3ccccc23)C(=O)N1CCOc1ccccc1 (stereo not given) | -4.22
22 | Cc1cc(Cl)ccc1N(CC(=O)NCc1ccccc1)S(C)(=O)=O | 2.63
23 | c1ccc(-c2nnc(SCc3cn4ccsc4n3)o2)cc1 | 0.98
24 | Fc1ccc(-c2nnc(CSc3nnc(-c4cccs4)o3)o2)cc1 | 8.56
25 | CCn1cc(C(=O)NC(C)C23CC4CC(CC(C4)C2)C3)cn1 (stereo not given) | -7.28
26 | CCOC(=O)Nc1ccc2c(c1)N(C(=O)CCCl)c1ccccc1[S@]2=O | 13.7
27 | CN(C)CCC(=O)N1c2ccccc2Sc2ccc(Cl)cc21 | 2.62
28 | CCOc1ccccc1OC(=O)c1cc2ccccc2oc1=O | 27.5
29 | O=Cc1coc2ccc3ccccc3c2c1=O | 0.34
30 | Cc1ccc(C)c(NC(=O)COC(=O)c2cc3ccccc3oc2=O)c1 | 6.08
31 | CC1(c2nnc(Cc3ccccc3)o2)CC(c2ccccc2[N+](=O)[O-])=NO1 (stereo not given) | 3.65
32 | C/C(=N\O)c1cc(Cl)ccc1O | 0.24
33 | CC(C)=CCN1CCN(Cc2cn(C(C)C)c3ccccc23)CC1CCO (stereo not given) | 5.98
34 | O=[N+]([O-])c1ccc(N2CCCCCC2)c2nonc12 | 10.1
35 | CCOc1ccc(-c2ccc(C=O)o2)c([N+](=O)[O-])c1 | -3.32
